This is an account of results in PubChem BioAssay AID624156 (Broad Institute, 2012).

In all, about 46,000 compounds went through this assay and about 900 (2%) were called active. Another 1% or so got no clear call; they are omitted. Shown is part of a subset that was picked to be rich in actives. Unmarked numbers belong to inactive results. No stated cut-off is given here; in the data, active means ROS induction above about 79% (passing the limit was not always enough); inconclusive means no clear call, values can overlap the other calls.

The test in a line: ROS inducers in U2OS cancer cells, primary screen, cell-based, H2DCF-DA fluorescence (AID 624156).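 Further: 0% = DMSO vehicle median and 100% = reference compound median.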 Particulars: at 10 µM, stronger effect = higher value.
Take `O=C(COC(=O)c1cc2ccccc2cc1O)c1ccc(OCc2ccccc2)cc1`: the ROS induction (% of piperlongumine) is 6.42%.
As for `C[C@H]1CN([C@@H](C)CO)C(=O)Cc2cc(NC(=O)Cc3ccccc3)ccc2O[C@@H]1CN(C)Cc1ccc(Cl)c(Cl)c1`, the figure is 88.2% (active); as for `Cc1noc(C)c1NC(=O)NCc1ccc2c(c1)OCO2`, -1.2%.
As for `COc1ccc(C#Cc2ccc3c(c2)[C@]2(C(=O)N3)[C@H](c3ccccc3OCCO)N3[C@H](c4ccccc4)[C@H](c4ccccc4)OC(=O)[C@H]3[C@@H]2C(=O)N2CCCCCCC2)cc1`, the figure is -14.4%; as for `CCCC(O)C#Cc1cnc2c(c1)C(=O)N([C@H](C)CO)C[C@H](C)[C@H](CN(C)S(=O)(=O)c1ccc(C#N)cc1)O2` (some centres undefined), -0.235%; as for `CC(C)(C)C(=O)CSc1nc2ccccc2c(=O)n1CC1CC1`, 120% (active).
Take `C[C@@H]1CN([C@H](C)CO)C(=O)c2cccc(NS(=O)(=O)c3ccc(Cl)cc3)c2O[C@@H]1CN(C)Cc1ccc(Oc2ccccc2)cc1`: the ROS induction (% of piperlongumine) is 16.8%.
As to `Cc1ccc(S(=O)(=O)N(C)C[C@@H]2Oc3ccc(NC(=O)Cc4cn(C)c5ccccc45)cc3C(=O)N([C@@H](C)CO)C[C@@H]2C)cc1`, the ROS induction (% of piperlongumine) is -5.66%.
The result for `O=C(Nc1nccs1)C1CCCN(C(=O)c2cnn(-c3ccccc3)c2-n2cccc2)C1` (centres undefined) reads 4.87%; that for `Cc1ccc(CNC(=O)c2nc3c(nnn3Cc3ccco3)c(=O)[nH]2)cc1`, 27.5%.
For the compound `C=CCN(C(=O)Cc1ccc(OC)cc1)c1nnc(-c2ccc(Cl)cc2)s1`, the ROS induction (% of piperlongumine) is -4.96%.
The result for `C[C@@H]1CN([C@H](C)CO)C(=O)c2cccc(NS(=O)(=O)c3ccc(F)cc3)c2O[C@H]1CN(C)Cc1ccc(Oc2ccccc2)cc1` reads 102% (active).
As for `O=C(Nc1ccccc1)Nc1ccccc1C(=O)N1CCOCC1`, the ROS induction (% of piperlongumine) is -0.785%.
The result for `Cc1ccc(S(=O)(=O)N(CC(=O)Nc2ccc3c(c2)OCCO3)C2CCCCC2)cc1` reads 7.86%; that for `COc1ccc(S(=O)(=O)N(C)C)cc1`, -6.36%; that for `NC(=O)c1c(NC(=O)c2cnn3c(C(F)F)cc(-c4ccccc4)nc23)sc2c1CCCC2`, 12.4%.
The result for `CCOc1ccc2c(=O)c(Oc3ccccc3Br)coc2c1` reads 0.931%.
As for `C[C@@H]1CN([C@H](C)CO)C(=O)c2cc(NC(=O)Nc3ccccc3)ccc2O[C@H]1CN(C)S(=O)(=O)c1ccc(F)cc1`, the figure is 9.94%.
On to `CCOC(=O)CCSc1nnc2c3ccccc3n(C)c2n1`, for which the ROS induction (% of piperlongumine) is 39.9%.
The result for `COC(=O)C(CC#Cc1ccc2c(c1)[C@]1(C(=O)N2)[C@H](c2ccc(O)cc2)N2[C@H](c3ccccc3)[C@H](c3ccccc3)OC(=O)[C@H]2[C@@H]1C(=O)NC[C@H](O)c1ccccc1)C(=O)OC` reads 16.4%; that for `Cc1ccc2c(c1)c(-c1ccccc1)c(-c1ccccc1)n2CC(O)CNCc1ccco1` (centres undefined), 4.62%; that for `CCC(C(=O)Nc1ccc(OC)c(OC)c1)n1c(C)c2cnn(-c3ccccc3)c(=O)c2c1C` (centres undefined), 6.12%.
For the compound `CCc1ccc(OCC(N)=O)cc1`, the ROS induction (% of piperlongumine) is 18.8%.
As for `CCCn1c2ccccc2c2nnc(SCC(=O)Nc3cccc4ccccc34)nc21`, the figure is 91.7% (active); as for `COCc1cc(C)nc2sc(C(N)=O)c(N)c12`, 10.2%.
The result for `C=C1C(=O)O[C@@H]2[C@H]3C(CO)=CC(=O)C3=C(C)C[C@H](OC(=O)Cc3ccc(O)cc3)[C@@H]12` reads 205% (active).
As for `Cc1cc(C(C)(C)C)cc(S(=O)(=O)Nc2ccc(C(=O)N3CCC(C)CC3)cc2)c1C`, the figure is 5.57%; as for `COc1cccc(CNC(=O)CCn2nc(-c3ccccc3)ccc2=O)c1`, -6.11%.
In the case of `COc1ccc(C2C(C(=O)N(C)c3ccc(C(C)C)cc3)CC(=O)N2c2ccc(OC)cc2)cc1` (centres undefined), the ROS induction (% of piperlongumine) was 16.7%.
For the compound `Cc1cc(Nc2ccc(Cl)cc2)c2ccccc2n1`, the ROS induction (% of piperlongumine) was 6.49%.
As for `Brc1ccc(CSc2c[nH]c3ccccc23)cc1`, the figure is -17.1%; as for `Cc1noc(C)c1NC(=O)Nc1ccc2c(c1)C(=O)N([C@H](C)CO)C[C@@H](C)[C@H](CN(C)Cc1ccncc1)O2`, -4.05%.
As for `C[C@@H]1CCCCO[C@@H](CN(C)S(=O)(=O)c2cccs2)[C@@H](C)CN([C@H](C)CO)C(=O)c2cc(NC(=O)Nc3ccc(F)cc3)ccc2O1`, the figure is 55.6%; as for `O=C(CSc1nnc(-c2ccccc2)c(-c2ccccc2)n1)Nc1ccccc1`, -5.87%; as for `Cc1ccc(Nc2nc(C)cc(C)c2C(N)=O)cc1`, 19.7%.
With `Cc1ccc(C(=O)N/C(=C\c2ccccc2)C(=O)Nc2c(C)n(C)n(-c3ccccc3)c2=O)cc1`, the ROS induction (% of piperlongumine) is 0.477%.
As for `C[C@@H]1CN([C@H](C)CO)C(=O)Cc2cc(NS(=O)(=O)c3cn(C)cn3)ccc2O[C@@H]1CN(C)C(=O)Nc1ccccc1`, the figure is -5.68%.
The result for `Cc1cccc(Cn2c(SCc3ccc(C(=O)N4CCCCC4)cc3)nc3ccncc32)c1` reads -1.54%; that for `O=C1O[C@@H](c2ccccc2)[C@@H](c2ccccc2)N2[C@@H](c3ccccc3OCCO)[C@]3(C(=O)Nc4ccccc43)[C@@H](C(=O)N3CCCCCCC3)[C@H]12`, 108% (active).
For the compound `O=C(Oc1c(Br)cc(Br)c2cccnc12)N1CCOCC1`, the ROS induction (% of piperlongumine) was 3.35%.
As for `Cn1c(=O)c2c(nc(SCC(=O)Nc3ccccc3F)n2Cc2ccccc2)n(C)c1=O`, the figure is 11.1%; as for `O=C(N1CCCCC1)[C@@]1(CCS(=O)(=O)c2ccccc2)N=C(c2ccc(OCCCO)cc2)O[C@H]1c1ccccc1`, 97.7% (active); as for `CCOC(=O)/C(C#N)=c1/s/c(=C2/C=Cc3ccccc3N2CC)c(=O)n1CC`, 23.1%.
As for `COc1ccc(C=NCc2ccc(OC)c(OC)c2)cc1OC`, the ROS induction (% of piperlongumine) is 12.4%.
As for `N#CCC(=O)N(Cc1ccccc1)C(=O)Nc1cccc(F)c1`, the figure is -15.5%; as for `C[C@@H]1CN([C@@H](C)CO)C(=O)Cc2cc(NC(=O)Cc3ccccc3)ccc2O[C@@H]1CN(C)Cc1ccc(Oc2ccccc2)cc1`, 115% (active); as for `CC(C)(C)n1ncc2c(=O)n(Cc3ccc(Cl)cc3)cnc21`, -3.3%.
The result for `COC(=O)[C@@]1(CCS(=O)(=O)c2ccccc2)N=C(c2ccc(OCCCO)cc2)O[C@H]1c1ccccc1N=[N+]=[N-]` reads 33.1%; that for `Cc1noc(C)c1NC(=O)Nc1ccc2c(c1)CC(=O)N([C@H](C)CO)C[C@@H](C)[C@@H](CN(C)Cc1ccc(C(F)(F)F)cc1)O2`, 6.6%.
